{"source": "PubChem BioAssay (NCI)", "note": "Compounds without any hit were thinned out: in the full panel of roughly 83,000, 20% have a hit.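 Testing used 96-well plates and a 48-hour single-concentration exposure. Example: -40 means 40% of the starting cells died.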 A number with no mark means an inactive call. The source made the active and inactive calls. The calls were made as follows: active = growth percent below 10; inactive = the rest."}
{"system": "A549/ATCC NSCLC", "assay": "NCI-60 one-dose screen, 48 h (100 = growth as untreated, 0 = no growth, -100 = all killed)", "settings": "10 µM unless noted"}
{"molecule": "CC(O)c1cc2ccccc2c(=O)o1", "note": "(centres undefined)", "growth": "102%"}
{"molecule": "NC/C(=C/F)COc1ccc2nc(NCc3cccnc3)oc2c1", "growth": "95.3%"}
{"molecule": "Cc1ccc(NC(=O)N[C@@H](Cc2cc(F)cc(F)c2)C(=O)NC2C(=O)N3C[C@H](O)C[C@H]3C(=O)N3CCCC[C@H]3C(=O)N[C@@H](CO)C(=O)N3C[C@H](C)C[C@H]3C(=O)O[C@H]2C)c(F)c1", "note": "(some centres undefined)", "growth": "73.4%"}
{"molecule": "O=c1[nH]c2ccccc2cc1CSc1ccccc1Nc1nccc(-c2ccc(Cl)cc2)n1", "growth": "95.4%"}
{"molecule": "CCn1c(SCC(=O)Nc2cccc(C(=O)/C=C/c3ccc(Br)cc3)c2)nc2ccccc2c1=O", "growth": "77.7%"}
{"molecule": "Fc1ccc(-c2cc3nc(C(Cl)Cl)nc(-c4ccc(F)cc4)n3n2)cc1", "growth": "-26.8% (active)"}
{"molecule": "CCNC(=O)N1CCc2cc(OC)c(OCCc3ccc(OC)cc3)cc2C1c1ccc(OC)cc1C", "note": "(centres undefined)", "growth": "13.8%"}
{"molecule": "C#CCOC(=O)[C@@H]1CCCN1CC#C", "growth": "80.3%"}
{"molecule": "CCNC(=O)N1CCc2cc(OC)c(OCCc3ccc(OC)cc3)cc2C1c1ccc(Cl)cc1C", "note": "(centres undefined)", "growth": "9.93% (active)"}
{"molecule": "COc1cc2nc(Cl)nc(Nc3cccc(C4=Nc5c(N)nc(N)nc5NC(c5ccc(Br)cc5)C4)c3)c2cc1OC", "note": "(centres undefined)", "growth": "55.9%"}
{"molecule": "COc1ccc(C(=O)CSc2nc3c(c(Nc4ccc(S(N)(=O)=O)cc4)n2)CCCC3)cc1", "growth": "92.7%"}
{"molecule": "Nn1c(N/N=C/c2nc3ccccc3s2)n[nH]c1=S", "growth": "95.3%"}
{"molecule": "Cc1ccc(NC(=O)CNc2cc(C(N)=O)cc(F)c2C)c(Cl)c1", "growth": "91.9%"}
{"molecule": "Cc1cccc2c3c(sc12)C(c1ccc(Cl)cc1)c1c(nc(CC(=O)Nc2ccccc2)[nH]c1=O)O3", "note": "(centres undefined)", "growth": "62.6%"}
{"molecule": "C=C(C=O)[C@@H]1CC[C@]2(C)[C@H](C(=O)C=C3[C@H]4C[C@](C)(C(=O)OC)CC[C@]4(C)CC[C@]32C)[C@@]1(C)CCC#N", "growth": "104%"}
{"molecule": "Nc1nc(-c2cccc([N+](=O)[O-])c2)c(N=Nc2ccccc2)s1", "growth": "60%"}
{"molecule": "CC(=O)C1=C(C)NC(NNC(N)=S)=NC1c1ccccc1", "note": "(centres undefined)", "growth": "87.9%"}
{"molecule": "COc1cc(OC)c(S(N)(=O)=O)cc1C(C)=O", "growth": "104%"}
{"molecule": "CCOC(=O)c1c(Nc2ccccc2)nn2c(-c3ccc(OC)cc3)ccnc12", "growth": "88.7%"}
{"molecule": "O=C(CCn1c[n+](CC(=O)c2ccc(-c3ccccc3)cc2)c2ccccc21)Nc1cccc2cccnc12", "growth": "89.8%"}
{"molecule": "N#C/C(=C\\c1ccc(-c2ccc(Cl)cc2Cl)o1)c1ccc(F)cc1", "growth": "100%"}
{"molecule": "O=S(=O)(Nc1ccc2c(c1)OCO2)c1ccc(-c2cnc(C3CC3)o2)cc1", "growth": "43.8%"}
{"molecule": "COc1ccc(/C=C/C(=O)c2cc(S(N)(=O)=O)c(OC)cc2OC)cc1", "growth": "84.3%"}
{"molecule": "CS(=O)(=O)c1ccc(-n2cc(/C=N/O)c(-c3ccccc3)n2)cc1", "growth": "77.2%"}
{"molecule": "COc1ccc2c(c1)c(-c1cc(N)n3nc(-c4cn(C)c5ccc(OC)cc45)cc3n1)cn2C", "growth": "46.1%"}
{"molecule": "C#CC(=O)N(c1ccc(OC)cc1OC)C(C(=O)NCC(=O)OCC)c1cccs1", "note": "(centres undefined)", "growth": "94.4%"}
{"molecule": "C=CCn1c(SCC(=O)Nc2ccc(C(=O)/C=C/c3cc(OC)c(OC)c(OC)c3)cc2)nnc1-c1c[nH]c2ccccc12", "growth": "34.7%"}
{"molecule": "CC(C)(C)CC(C)(C)n1nnnc1C(Nc1nccs1)c1cc2cccc3ccc4cccc1c4c32", "note": "(centres undefined)", "growth": "107%"}
{"molecule": "Cc1ccc2c(c1)C(=O)/C(=C/c1cccc(F)c1)S2", "growth": "107%"}
{"molecule": "CC1(COc2ccc3ncc(C#Cc4cncc(C(=O)Nc5cccc(C(F)(F)F)c5)c4)n3n2)COC1", "growth": "88.3%"}
{"molecule": "O=C(Nc1nonc1-c1ccccc1)c1ccc(C(F)(F)F)cc1", "growth": "87.3%"}
{"molecule": "CN1CCN(Cc2ccc(NC(=O)c3cncc(C#Cc4cnc5ccc(N6CCN(C)CC6)nn45)c3)cc2C(F)(F)F)CC1", "growth": "-71.4% (active)"}
{"molecule": "COc1cccc2c1CN(C(=O)c1ccc(O)c(C(=O)N3Cc4ccc(OCCC[P+](c5ccccc5)(c5ccccc5)c5ccccc5)cc4C3)c1)C2", "growth": "101%"}
{"molecule": "CCCSc1nc(Nc2ccc(/C(C)=N\\NC(N)=S)cc2)c(C#N)c(-c2ccccc2)n1", "growth": "43.7%"}
{"molecule": "C[C@H]1c2[nH]c3ccccc3c2C[C@H]2C(=O)N(CCCCCCC(=O)NO)CC(=O)N21", "growth": "98%"}
{"molecule": "CC1(C)CC[C@]2(C(=O)N3CCOCC3)CC[C@]3(C)C(=CC[C@@H]4[C@@]5(C)C/C(=C/c6ccccn6)C(=O)C(C)(C)[C@@H]5CC[C@]43C)[C@@H]2C1", "growth": "54.5%"}
{"molecule": "C=C(C)[C@@H]1CC[C@]2(COC)CC[C@]3(C)[C@H](CC[C@@H]4[C@@]5(C)CCCNC(C)(C)[C@@H]5CC[C@]43C)[C@@H]12", "growth": "39%"}
{"molecule": "COc1cc(-c2nn(C(C)(C)C)cc2-c2ccnc(NCCCNS(=O)(=O)c3ccccc3)n2)ccc1Cl", "growth": "51.4%"}
{"molecule": "Cc1cc(C)c(N2C(=O)CC(Nc3ccc(Cl)cc3Cl)C2=O)c(C)c1", "note": "(centres undefined)", "growth": "104%"}
